# Assay results published in PubChem BioAssay (NCATS).
# Results filed as inconclusive are left out. The source made the active and inactive calls. Calls follow the shape of the dose curve; as a rule, active = well fitted curve in the direction sought with a large enough effect; inconclusive = small, poorly fitted or top-dose-only effect, or another doubt; inactive = no such curve, though single readings can be large; an effect the other way counts as inactive or inconclusive.
# Experiment: Redox Reaction Profiling qHTS: Assay Interference Panel against the NCATS CANVASS Library (AID 1347401); also: potency is read from the fitted curve at half-maximal effect;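 as to activation (redox signal): 100% = activation by 2 µM chloranil control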
# Conditions: resazurin-DTT redox cycling, fluorescence, 15 min; series mostly up to 57.1 µM; activation (redox signal): at the top concentration
# Procedure, shortened: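 Fluorescence read-out (525 nm excitation, 598 nm emission) at time zero and after 15 min in the dark tracked resorufin formation. Mix: 5 uM resazurin, 200 uM DTT, HEPES pH 7.3 buffer with NaCl.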
Compound,activation (redox signal),Potency
O=c1cc(-c2ccccc2)oc2cc(O)c(O)c(O)c12,-28.6% (inactive),
COC(=O)[C@@H]1[C@H]2C[C@H]3c4[nH]c5ccccc5c4CCN3C[C@@H]2CC[C@@H]1O,-16.7% (inactive),
O=C(O)C(O)Cc1ccc(O)c(O)c1 (stereo not drawn),,15.2 µM (active)

# Experiment: qHTS to identify inhibitors of the type 1 interferon - major histocompatibility complex class I in skeletal muscle: primary screen against the NCATS LOPAC collection (AID 1347405);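 also: human myoblasts with HiBiT tag on endogenous HLA-B stimulated by IFN-beta; lytic HiBiT luminescence reporting HLA-B protein level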; also: potency is read from the fitted curve at half-maximal effect; as to activity change, negative = inhibition: % is scaled to controls: 0 for no effect and ±100 for the full control effect
# Conditions: iHSKM muscle cells, IFN-b-induced MHC-I HiBiT luminescence, 24 h; series mostly up to 45.9 µM; activity change, negative = inhibition: at the top concentration
# Procedure, shortened: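 HLA-B HiBiT myoblasts, IFN-b 4 ng/ml, dexamethasone-free medium; compounds 7-pt 1:4.3 titration, top 46 uM final; 24 h at 37 C; Nano-Glo HiBiT lytic reagent, 10 min RT, luminescence.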
Compound,"activity change, negative = inhibition",Potency
CCN(CC)C(=O)c1ccc(O)c(OC)c1,-1.9% (inactive),
CC(=O)c1ccc(S(=O)(=O)NC(=O)NC2CCCCC2)cc1,-15.6% (inactive),
CC(=O)N[C@@H](CS)C(=O)O,-25.8% (inactive),
CC(=O)CCCCn1c(=O)c2c(ncn2C)n(C)c1=O,2.18% (inactive),
CCn1cc(C(=O)O)c(=O)c2ccc(C)nc21,11.7% (inactive),
CCN(CC)CCOC(=O)c1ccc(N)cc1,-15% (inactive),
CCN1CCC[C@H]1CNC(=O)c1cc(S(N)(=O)=O)ccc1OC,-4.07% (inactive),
CC(=O)O[C@]1(C(C)=O)CC[C@H]2[C@@H]3C=C(Cl)C4=CC(=O)[C@@H]5C[C@@H]5[C@]4(C)[C@H]3CC[C@@]21C,-8.71% (inactive),
O=C(NCCN1CCOCC1)c1ccc(Cl)cc1,4.89% (inactive),
COc1cccc(-c2cc(=O)c3ccccc3o2)c1N,-17.4% (inactive),
COC(=O)[C@@H]1[C@H]2C[C@H]3c4[nH]c5ccccc5c4CCN3C[C@@H]2CC[C@@H]1O,-22.4% (inactive),
Clc1ccc(Cn2c(CN3CCCC3)nc3ccccc32)cc1,-2.24% (inactive),
COc1ccc(Cc2nccc3cc(OC)c(OC)cc23)cc1OC,-27.5% (inactive),
CN(C)CCC(c1ccccc1)c1ccccn1 (stereo not drawn),-8.51% (inactive),
CCCCC1C(=O)N(c2ccccc2)N(c2ccccc2)C1=O,,15.8 µM (active)
COc1ccccc1N1CCN(CCCNc2cc(=O)n(C)c(=O)n2C)CC1,-5.85% (inactive),
Cc1cccc(C)c1OCC(C)N (stereo not drawn),5.64% (inactive),
O=C1NCC2(CCN(CCc3ccccc3)CC2)O1,-3.34% (inactive),
NCCS,-4.61% (inactive),
O=C1NC(=O)C(c2ccccc2)(c2ccccc2)N1,-14% (inactive),
O=C(O)CCc1nc(-c2ccccc2)c(-c2ccccc2)o1,8.2% (inactive),
C[N+](C)(C)CCCCCC[N+](C)(C)C,,inactive
CC(C)NCC(O)COc1cccc2[nH]ccc12 (stereo not drawn),1.29% (inactive),

# Experiment: qHTS to identify inhibitors of the type 1 interferon - major histocompatibility complex class I in skeletal muscle: primary screen against the NCATS Pharmaceutical Collection (AID 1347407);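 also: luminescence of HiBiT knocked into endogenous HLA-B as interferon-induced MHC class I level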; also: potency is read from the fitted curve at half-maximal effect; as to activity change, negative = inhibition: % is scaled to controls: 0 for no effect and ±100 for the full control effect
# Conditions: human skeletal muscle cells, IFN-b-induced MHC-I HiBiT luminescence, 24 h; series mostly up to 45.9 µM; activity change, negative = inhibition: at the top concentration
# Procedure, shortened: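 Cells were seeded with 4 ng/ml IFN-beta, incubated 1 h, then dosed with compounds over eight 1:5 steps up to 46 uM final. After 24 h at 37 C, HiBiT lytic reagent was added and luminescence read after 10 min lysis in the dark.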
Compound,"activity change, negative = inhibition",Potency
CCN(CC)C(=O)c1ccc(O)c(OC)c1,-2.22% (inactive),
CC(=O)c1ccc(S(=O)(=O)NC(=O)NC2CCCCC2)cc1,-4.25% (inactive),
CC(=O)N[C@@H](CS)C(=O)O,5.83% (inactive),
CC(=O)CCCCn1c(=O)c2c(ncn2C)n(C)c1=O,-2.18% (inactive),
COc1ccc2cccc(CCNC(C)=O)c2c1,-1.15% (inactive),
CCn1cc(C(=O)O)c(=O)c2ccc(C)nc21,-10.8% (inactive),
CCN(CC)CCOC(=O)c1ccc(N)cc1,10.1% (inactive),
CCN1CCC[C@H]1CNC(=O)c1cc(S(N)(=O)=O)ccc1OC,8.08% (inactive),
CC(=O)O[C@]1(C(C)=O)CC[C@H]2[C@@H]3C=C(Cl)C4=CC(=O)[C@@H]5C[C@@H]5[C@]4(C)[C@H]3CC[C@@]21C,-4.16% (inactive),
C[C@@H](O)[C@H]1C(=O)N2C(C(=O)O)=C(S[C@@H]3CN[C@H](C(=O)N(C)C)C3)[C@H](C)[C@H]12,,inactive
O=C(NCCN1CCOCC1)c1ccc(Cl)cc1,9.33% (inactive),
COC(=O)[C@@H]1[C@H]2C[C@H]3c4[nH]c5ccccc5c4CCN3C[C@@H]2CC[C@@H]1O,-20.8% (inactive),
Clc1ccc(Cn2c(CN3CCCC3)nc3ccccc32)cc1,-23.8% (inactive),
C[N+](C)(C)CC(=O)O,-7.82% (inactive),
CN(C)CCC(c1ccccc1)c1ccccn1 (stereo not drawn),-4.13% (inactive),
O=C(CCCCCCC(=O)Nc1ccccc1)NO,,4.19 µM (active)
COc1cc2ncnc(Nc3ccc(F)c(Cl)c3)c2cc1OCCCN1CCOCC1,-22.3% (inactive),
COc1ccccc1N1CCN(CCCNc2cc(=O)n(C)c(=O)n2C)CC1,-4.04% (inactive),
Cc1cccc(C)c1OCC(C)N (stereo not drawn),13.2% (inactive),
CC[C@]1(O)C[C@@H]2CN(CCc3c([nH]c4ccccc34)[C@@](C(=O)OC)(c3cc4c(cc3OC)N(C)[C@H]3[C@@](O)(C(=O)OC)[C@H](OC(C)=O)[C@]5(CC)C=CCN6CC[C@]43[C@@H]65)C2)C1,-22.4% (inactive),
CC1=C(/C=C/C(C)=C/C=C/C(C)=C/C(=O)Nc2ccc(O)cc2)C(C)(C)CCC1,-23% (inactive),
CN1C[C@H]2c3ccccc3Oc3ccc(Cl)cc3[C@@H]2C1,2.54% (inactive),
O=C1NCC2(CCN(CCc3ccccc3)CC2)O1,13.1% (inactive),
NCCS,-0.499% (inactive),
O=C1NC(=O)C(c2ccccc2)(c2ccccc2)N1,-11.5% (inactive),
O=C(O)CCc1nc(-c2ccccc2)c(-c2ccccc2)o1,-6.29% (inactive),
C[N+](C)(C)CCCCCC[N+](C)(C)C,3.01% (inactive),
CC(C)NCC(O)COc1cccc2[nH]ccc12 (stereo not drawn),0.809% (inactive),

# Experiment: qHTS for inhibitors of adenylyl cyclases using a fission yeast platform: a pilot screen against the NCATS LOPAC library (AID 1347410);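 also: plate controls were DMSO vehicle for no effect and DPI positive control for full effect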
# Conditions: S. pombe CHP2027, fbp1-GFP fluorescence, 18 h, yeast expressing mammalian AC9 and human GNAS; series mostly up to 57.5 µM; activity, positive = inhibition (GFP gain): at the top concentration
# Procedure, shortened: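 Growth medium went into the plates first, then compounds were pinned (final up to 57 µM), then CHP2027 yeast were added. Plates were incubated overnight (18 h) at 30C in the dark, and GFP was measured by laser scanning cytometry.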
Compound,"activity, positive = inhibition (GFP gain)",outcome
CCN(CC)C(=O)c1ccc(O)c(OC)c1,-0.438% (inactive),
CC(=O)c1ccc(S(=O)(=O)NC(=O)NC2CCCCC2)cc1,0.0116% (inactive),
CC(=O)N[C@@H](CS)C(=O)O,0.424% (inactive),
CC(=O)CCCCn1c(=O)c2c(ncn2C)n(C)c1=O,-0.438% (inactive),
CCn1cc(C(=O)O)c(=O)c2ccc(C)nc21,0.197% (inactive),
CCN(CC)CCOC(=O)c1ccc(N)cc1,-0.0997% (inactive),
CCN1CCC[C@H]1CNC(=O)c1cc(S(N)(=O)=O)ccc1OC,-0.438% (inactive),
CC(=O)O[C@]1(C(C)=O)CC[C@H]2[C@@H]3C=C(Cl)C4=CC(=O)[C@@H]5C[C@@H]5[C@]4(C)[C@H]3CC[C@@]21C,-0.438% (inactive),
O=C(NCCN1CCOCC1)c1ccc(Cl)cc1,0.0812% (inactive),
COc1cccc(-c2cc(=O)c3ccccc3o2)c1N,-0.438% (inactive),
COC(=O)[C@@H]1[C@H]2C[C@H]3c4[nH]c5ccccc5c4CCN3C[C@@H]2CC[C@@H]1O,-0.438% (inactive),
Clc1ccc(Cn2c(CN3CCCC3)nc3ccccc32)cc1,1.38% (inactive),
COc1ccc(Cc2nccc3cc(OC)c(OC)cc23)cc1OC,-0.438% (inactive),
CN(C)CCC(c1ccccc1)c1ccccn1 (stereo not drawn),0.123% (inactive),
CCCCC1C(=O)N(c2ccccc2)N(c2ccccc2)C1=O,-0.438% (inactive),
COc1ccccc1N1CCN(CCCNc2cc(=O)n(C)c(=O)n2C)CC1,-0.438% (inactive),
Cc1cccc(C)c1OCC(C)N (stereo not drawn),-0.438% (inactive),
CC1=C(/C=C/C(C)=C/C=C/C(C)=C/C(=O)Nc2ccc(O)cc2)C(C)(C)CCC1,0.174% (inactive),
O=C1NCC2(CCN(CCc3ccccc3)CC2)O1,0.114% (inactive),
NCCS,-0.438% (inactive),
O=C1NC(=O)C(c2ccccc2)(c2ccccc2)N1,0.183% (inactive),
O=C(O)CCc1nc(-c2ccccc2)c(-c2ccccc2)o1,0.726% (inactive),
C[N+](C)(C)CCCCCC[N+](C)(C)C,,inactive
CC(C)NCC(O)COc1cccc2[nH]ccc12 (stereo not drawn),0.0487% (inactive),
